Test results as given in PubChem BioAssay (Tox21).
Values joined by “and” are separate entries in the source; they are usually repeats but may differ in a detail not shown here. Identical values can stand only once. Results filed as inconclusive are left out. Entries that show only a call come without a potency. Active and inactive are the calls of the source. Calls follow the shape of the dose curve; as a rule, active = well fitted cell-killing curve with a large enough effect in the repeat runs; inconclusive = weak or mixed curves; inactive = flat fitted curve, though single readings scatter.

Test: qHTS RealTime-Glo MT Cell Viability Assay in HepG2 cells - 8 hour (AID 1224873); also: nearly all actives have a fitted effect of over 55% in size
Conditions: RealTime-Glo luminescence; series mostly up to 76.8 µM
Source text: National Center for Advancing Translational Sciences [NCATS]
NIH Chemical Genomics Center [NCGC]
U.S. Environmental Protection Agency [EPA]
National Institutes of Environmental Health Sciences [NIEHS]
National Toxicology Program [NTP]
U.S. Food and Drug Administration [FDA]
Measure of cell viability is critical in the cell-base assay. Analysis of cell viability is necessary for the characterization of cell responses to cytotoxic drugs and environmental stress. A RealTime-Glo MT Cell Viability Assay to monitor cell viability in real time of continues cell culture during 40 hours of compound treatment was used to screen Tox21 10K library compounds in HepG2 cells. The RealTime-Glo MT Cell Viability Assay is a nonlytic, homogeneous, bioluminescent method to measure cell viability in real time using a simple, plate-based method. The assay involves adding NanoLuc luciferase and a cell-permeant prosubstrate to cells in culture. Viable cells reduce the proprietary prosubstrate to generate a substrate for NanoLuc luciferase. This substrate diffuses from cells into the surrounding culture medium, where it is rapidly used by the NanoLuc Enzyme to produce a luminescent signal. The signal correlates with the number of viable cells, making the assay well suited for cytotoxicity studies.
Tox21 Assay Protocol Summary:
The mixture of HepG2 cell suspension and reagents were dispensed at 600cells/6 ul/well in 1536-well tissue culture treated black solid bottom plates using a Multidrop dispenser. After the assay plates were incubated at a 37 C/5% CO2 incubator for 5 hours, 23 nL of compounds dissolved in DMSO, positive and negative controls was transferred to the assay plate by a pintool work station. The plates were incubated at 37 C for 40 hours. The luminescence intensity were measured at 0h, 8h, 16h, 24h, 32h and 40h time points using ViewLux plate reader during compound treatment.
Potency is read from the fitted curve at half-maximal effect.

Structure (SMILES) | Potency
CCCCCCC(C)OC(=O)COc1nc(F)c(Cl)c(N)c1Cl (stereo not given) | inactive
CCCCCCCC/C=C\CCCCCCCC(=O)N(C)CC(=O)O | inactive
OCCN1CN(CCO)CN(CCO)C1 | inactive
COc1cccc(OC)c1O | inactive
Clc1nc2ccccc2s1 | inactive
C[C@H]1O[C@@H](O[C@H]2[C@@H](O)C[C@H](O[C@H]3[C@@H](O)C[C@H](O[C@H]4CC[C@@]5(C)[C@H](CC[C@@H]6[C@@H]5C[C@@H](O)[C@]5(C)[C@@H](C7=CC(=O)OC7)CC[C@]65O)C4)O[C@@H]3C)O[C@@H]2C)C[C@H](O)[C@@H]1O | inactive
C(=C/c1ccccc1)/c1ccccc1 | inactive
O=Nc1ccc(NO)cc1 | inactive
CCOC(=O)CC(C)O (stereo not given) | inactive
COc1cccc(O)c1 | inactive
O=C1OC(=O)c2ccc3c4c(ccc1c24)C(=O)OC3=O | inactive
ClC/C=C\CCl | inactive
COc1cc(C(=O)NS(=O)(=O)c2ccccc2C)ccc1Cc1cn(C)c2ccc(NC(=O)OC3CCCC3)cc12 | inactive
Brc1ccccn1 | inactive
CN1CN(C)CN(C)C1 | inactive
O=C[C@H](O)[C@H](O)[C@H](O)CO | inactive
Cc1cc(C)c(C=O)c(C)c1 | inactive
CCCCOC(=O)C(C)CC (stereo not given) | inactive
Cc1nc(Nc2ncc(C(=O)Nc3c(C)cccc3Cl)s2)cc(N2CCN(CCO)CC2)n1 | inactive
CS(C)(=O)=O | inactive

Structure (SMILES) | Potency
C/C=C/C=N/NC(=O)c1ccncc1 | inactive
CC1CNCC(C)O1 (stereo not given) | inactive
C/C=C/c1ccc(OC)c(OC)c1 | inactive
Oc1cc2ccccc2cc1O | inactive
CCOC(=O)COc1ccc(C)cc1 | inactive
CCCCCCCC/C=C\CCCCCCCC(=O)OCCOC(=O)CCCCCCC/C=C\CCCCCCCC | inactive
CCOCOCC | inactive
CC(=O)O[C@@H]1C[C@@H]2CC[C@@]1(C)C2(C)C | inactive
CCCCCCCC/C=C\CCCCCCCC(=O)NCc1ccc(O)c(OC)c1 | inactive
O=C(c1ccccc1)c1cc(Cl)ccc1O | inactive
Cc1cccc(N(C)C)c1 | inactive
CCCCCCCCCC(=O)N(C)C | inactive
Cc1cccc(Br)c1 | inactive
CCCOc1sc(C(=O)N2CCC(c3cc(CN)ccc3F)CC2)c(C)c1Br | 31.8 µM (active)
CCCCCCCCCCCCOC(=O)c1cc(O)c(O)c(O)c1 | 48.8 µM (active) and 43.6 µM (active)
CSc1c(Cl)c(Cl)c(Cl)c(Cl)c1Cl | inactive
CC(C)=CCCC(C)CCOC(=O)C(C)C (stereo not given) | inactive
CCCCCCCC(=O)OCC | inactive
CC1CCCCC1 | inactive
Cc1occc1SSc1ccoc1C | inactive
